The results in this text go back to ChEMBL document CHEMBL3988442, “University of Dundee, Small-Polar-MMV Screening Library” (2021).

SMILES strings stand for the structures.

This assay concerns the target AMP-activated protein kinase, AMPK (Homo sapiens) (UniProt P54646+O43741+P54619+Q9UGJ0+Q9Y478+Q13131+Q9UGI9). Briefly: AMP-dependent Kinase enzyme assay. An in vitro enzyme assay that detects ADP turnover that is directly proportional to AMPK activity. This uses naive AMPK that is activated during the assay with MK-8722. In kind it is functional. The arrangement: scale not given: direction of the effect not stated beside the values. Particulars: 30 µM.
Consider `Cc1nc(O)cc(C2(C)CCCNC2)n1` (stereo not given), for which the Percent Effect amounted to 19.4%. Consider `Cc1ccccc1CNC(=O)CNc1ccc(OC2CCOC2)cc1` (stereo not given), for which the Percent Effect was determined as 10.2%. For the compound `COC[C@]1(O)CCN(c2cc(OC)ncn2)CC1(C)C`, the Percent Effect is 20.7%. Turning to `O=C(c1nc(N2CCCC2)ncc1Cl)N1CCN(Cc2ccsc2)CC1`, the Percent Effect worked out at 7.12%. Next, `COCCN1CCN(Cc2cnc(C3(C)CCCCO3)nc2)CC1` (stereo not given): 11.3%.

Turning to `CCc1nc2n(n1)CC(NCc1cc3ccccc3o1)CC2` (stereo not given), the Percent Effect was -3.35%.

In the case of `O=C(c1ccncc1)N1CCC(Oc2cccc(C(F)(F)F)c2)CC1`, the Percent Effect was -1.49%. Next, `CN1CCN(c2ccc(F)cc2NC(=O)NCCn2ccnc2)CC1`: 12.1%.

Turning to `Cc1nn(C)cc1NC(=O)CN1CCN(C2CCCC2)C(=O)C1`, the Percent Effect was 16.5%. For `O=C(Cc1c[nH]c(=O)[nH]c1=O)N1CCCCC1CCc1cccc(O)c1` (stereo not given), the Percent Effect came out at 1.27%. As to `COc1cc(F)cc2sc(NC(=O)COCC3CCCO3)nc12` (stereo not given), the Percent Effect turned out to be 1.22%. `CCN(CC)CCCNC(=O)Nc1c(C)cccc1C(C)C`: the Percent Effect turned out to be 4.58%. Next, `Cc1nc(CNCc2cccc(OC34CCCN(CC3)C4)c2)n[nH]1` (stereo not given): -7.43%; `CCCNC(=O)CNC(=O)CC1CCCc2cc(OC)ccc21` (stereo not given): -4.21%. Regarding `CN(C)c1ccc(C(=O)N2CCC(c3cc4cnccc4[nH]3)CC2)cc1`, the Percent Effect came to 20.5%.

On to `CCN(C(=O)CN1CCCN(c2nc(C)ns2)CC1)C1CC1`, for which the Percent Effect stood at 5.97%. Then `CCc1c(C(=O)Nc2ccc(F)c(C(=O)NC)c2)cnn1CC(C)C`, with 11.4%; and `CC(C)c1cc(NC(CCO)c2ccccc2)n2nccc2n1` (stereo not given), with 13.4%; and `Cc1nn(C)c(C)c1CC(=O)NCC1(C(N)=O)CCOCC1`, with -4.43%. For the compound `CN(CCc1ccccc1)c1cnn(C)c(=O)c1Br`, the Percent Effect turned out to be 7.95%.

`Nc1ccc(C(=O)N2CCC(Oc3cccc(C(F)(F)F)c3)CC2)cn1`: the Percent Effect is 6.7%. Next, `COCCN(Cc1sccc1C)C(=O)COc1ccccc1O`: 2.3%; `CNc1nc(C(=O)N2CCCn3nc(C(=O)N4CCCC4)cc3C2)cs1`: 10.6%. `CCCc1nc(C)cc(N2Cc3cnn(CCO)c3C2)n1`: the Percent Effect turned out to be 5.18%. Regarding `Cc1cc(C)n2c(CNCCNc3ccccc3)cnc2n1`, the Percent Effect is -15.1%. On to `CCN(CCOC)C(=O)c1ccc2c(c1)nc(N1CC[C@H](O)C1)n2C`, for which the Percent Effect was 3.21%.

Turning to `COc1c(C)cnc(CN2CCn3c(nnc3C(C)C)C2)c1C`, the Percent Effect came out at 22%. Then `O=C(CCOc1ccc(Cl)cc1)NCCCn1cccn1`, with -3.71%. Then `CC(c1ccc(F)cc1F)N1CCN(CCC(=O)NC(N)=O)CC1` (stereo not given), with -3.39%; and `Cc1nc(N(C)C)cc(C2(C)CCCNC2)n1` (stereo not given), with 10.2%; and `C[C@@H]1CN(Cc2cn(C)nc2-c2ccccc2F)C[C@H](C)O1`, with 19.5%. Then `CCc1cc(=O)[nH]c(-c2ccc(NC(C)COC)nc2)n1` (stereo not given), with -2.5%; and `Cn1cc(CNCCNc2ncc(Cl)cc2Cl)cn1`, with -10.3%; and `Cc1ccc(S(=O)(=O)N2CCN(Cc3ccncc3)CC2)c(Cl)c1`, with -6.37%. Take `Cc1ccccc1C(=O)NC[C@@H]1CCN(C(=O)C2(O)CCCC2)C[C@H]1O`: the Percent Effect is 2.29%. Next, `O=C1NCCN(Cc2cccnc2)C1CC(=O)N1CCc2n[nH]cc2C1` (stereo not given): -26.7%; `Cc1cc(C)n(C2CCN(C(=O)c3cn4ccsc4n3)C2)n1` (stereo not given): -11.9%. In the case of `O=C(Cc1cccs1)NCc1ccnc(C2CCCOC2)n1` (stereo not given), the Percent Effect was determined as 12.2%.

As to `CC(C)c1cc(NCc2csc(N(C)C)n2)nc(N)n1`, the Percent Effect is -10.6%.

In the case of `CN1CCCC(CNC(=O)CN(C)S(=O)(=O)c2cccnc2)C1` (stereo not given), the Percent Effect was -10.7%.
